Measured values reported in PubChem BioAssay.
A number with no mark means an inactive call. No rule for the calls is given here.

target: Pantothenate synthetase (Mycobacterium tuberculosis (strain ATCC 25618 / H37Rv)) (UniProt P9WIL5); experiment: Recombinant Mtb pantothenate synthetase (PanC) inhibitors, coupled enzyme, confirmatory (AID 375); details: coupled enzyme assay; at 10 µM, hits give high values;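 also: 0% = full reaction with vehicle and 100% = no enzyme background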
Sequence (P9WIL5 whole entry, looked up): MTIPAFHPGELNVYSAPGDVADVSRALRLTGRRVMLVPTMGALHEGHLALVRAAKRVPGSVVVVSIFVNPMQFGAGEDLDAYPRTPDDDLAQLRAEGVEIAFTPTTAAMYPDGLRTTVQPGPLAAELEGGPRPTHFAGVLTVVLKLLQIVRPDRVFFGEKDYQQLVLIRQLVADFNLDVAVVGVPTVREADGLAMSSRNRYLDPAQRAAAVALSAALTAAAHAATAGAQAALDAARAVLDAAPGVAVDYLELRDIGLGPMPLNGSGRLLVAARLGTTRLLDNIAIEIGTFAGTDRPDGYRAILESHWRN

Compound | inhibition [%]
COC(=O)c1[nH]c2ccc(C)cc2c1NC(=O)CN1CCCc2ccccc21 | 3
O=C(O)CCn1c(=O)c2ccccc2c2ccccc2c1=O | 1
CCOc1ccc(NC(=O)Cn2nnc(-c3ccccc3F)n2)cc1 | 2
Cc1ccc(OCC(O)CN2C(=O)NC(C)(C)C2=O)cc1C (stereo not given) | 2
Cc1nn(-c2ccc(F)cc2)c2sc(C(=O)N3CCCCCC3)cc12 | 0
N#C[C@@H]1[C@@H]2C(=O)N(c3ccc4c(c3)OCCO4)C(=O)[C@@H]2C2c3ccccc3C=CN21 (stereo not given in full) | 2
COc1ccc(N2CCN(CCNS(=O)(=O)c3cccc4nsnc34)CC2)cc1 | 2
COc1ccccc1N(CC(=O)NC1CCCC1)C(=O)c1csnn1 | 1
COc1ccccc1NC(=O)C1CC(=O)N(c2ccc(F)cc2)C1 (stereo not given) | 0
COc1ccc(/C(O)=C2/C(=O)C(=O)N(Cc3cccnc3)C2c2ccncc2)cc1F (stereo not given) | 4
CN(CCC#N)C(=O)COC(=O)c1ccc(Cl)c(S(N)(=O)=O)c1 | 0
CCOc1ccc(NC(=O)CN(c2cc(C)cc(C)c2)S(=O)(=O)c2c(C)noc2C)cc1 | 7
Cc1c(Cl)cccc1NC(=O)CCN1CCCCCC1 | 0
CC(C(=O)NC1CCCCCC1)N(c1ccccc1)S(C)(=O)=O (stereo not given) | 0
Nc1cc(-c2ccc(Br)cc2)nn1S(=O)(=O)c1ccccc1 | 2
CCOC(=O)C1=C(C)Nc2ncnn2C1c1ccccc1F (stereo not given) | 6
C/C(Cl)=C\Cn1c(NCCc2ccccc2)nc2c1c(=O)n(C)c(=O)n2C | 1
CCOCCCNC(=O)C1CCN(S(=O)(=O)c2c(C)noc2/C=C\c2ccc(OC)cc2)CC1 | 8
CCn1c(SCC(=O)Nc2nc(C)cs2)nnc1-c1ccco1 | 0
Cc1nnc(SCc2cn3ccsc3n2)n(N)c1=O | 0

Compound | inhibition [%]
Cc1c(NC(=O)CN2c3cccc4cccc(c34)S2(=O)=O)c(=O)n(-c2ccccc2)n1C | 0
CN(c1cccc(NS(=O)(=O)c2cccs2)c1)S(C)(=O)=O | 0
CN1CC[n+]2cnc3ccccc3c21 | 1
CCN(CC)CCn1c(OC)cc(=O)[nH]c1=O | 0
N#Cc1c(N)n(CCNC(=O)c2cccs2)c2nc3ccccc3nc12 | 9
CCC1C(=O)n2nc(-c3ccccc3)cc2N=C1C (stereo not given) | 0
CCCC1CC(C)(C(=O)Cn2[nH]c(=O)ccc2=O)OC1=O (stereo not given) | 10
CCSc1nnc(NC(=O)C2CCCN(S(=O)(=O)c3cnc[nH]3)C2)s1 (stereo not given) | 7
CC1(C)CC(=O)C2=C(C1)NC(=O)CC2C(=O)NCc1ccc(F)cc1 (stereo not given) | 0
O=C(c1cccnc1)N1CCc2ccccc21 | 3
Fc1ccccc1C(c1nnnn1Cc1ccc2c(c1)OCO2)N1CCN(Cc2ccccc2)CC1 (stereo not given) | 3
c1ccn2c(SCc3cn4ccsc4n3)nnc2c1 | 1
Cc1cc(C)cc(NS(=O)(=O)c2ccc3[nH]cc(C(=O)NCc4ccco4)c(=O)c3c2)c1 | 0
Cc1ccc2[nH]c(=O)c(CN(Cc3ccc4c(c3)OCO4)Cc3nnnn3Cc3ccco3)cc2c1 | 0
COc1ccccc1NC(=O)CSC1CC(=O)N(c2ccc3c(c2)OCO3)C1=O (stereo not given) | 0
Cc1cccc(-n2ncc3c(NCCCn4ccnc4)ncnc32)c1 | 4
CC(=O)c1cc(-c2ccccc2)n(CC(=O)N2CCN(C3CCCC3)CC2)c1C | 11
c1ccc(-c2cn3cccnc3n2)cc1 | 0
COCCNc1oc(-c2ccc(C)cc2)nc1C#N | 0
O=c1[nH]c(SCc2ccccc2Cl)nc2c1CCCC2 | 0
